Where “and” joins values, the source holds several entries; their conditions need not be identical. Identical values can stand only once. Results filed as inconclusive are left out. A call without a number means that no potency is given here. Calls of active or inactive are those of the source. Calls come from the whole dose curve; as a rule, active = well fitted cell-killing curve with a large enough effect in the repeat runs; inconclusive = weak or mixed curves, or effect the other way; inactive = flat fitted curve, though single readings scatter.
Assay: Nuclear factor erythroid 2-related factor 2/antioxidant responsive element (Nrf2/ARE) small molecule agonists: qHTS cell viability counter screen in human keratinocytes (AID 1919968); note: nearly all actives have a fitted effect of over 55% in size
Settings: KeratinoSens HaCaT ARE cells viability, CellTiter-Fluor, 24 h; series mostly up to 92.4 µM
In short: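 In human HaCaT keratinocytes stably expressing an ARE-driven luciferase, compound exposure lasted 23 h at 37 C under 5% CO2. Viable cells are quantified with a protease-based fluorogenic reagent (CellTiter-Fluor) read 1 h after addition.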
Potency is the fitted concentration of half-maximal effect.

| SMILES | Potency |
| --- | --- |
| O=C(O)c1ccccc1O | inactive |
| O=[N+]([O-])c1cccc(O)c1 | inactive |
| CCC(C)(C)c1ccc(O)c(C(C)(C)CC)c1 | 13.5 µM (active) and 24.3 µM (active) |
| C[C@]12CC[C@H]3[C@@H](CC=C4C[C@@H](O)CC[C@@]43C)[C@@H]1CC[C@@H]2O | inactive |
| O=[N+]([O-])O | inactive |
| CN1C(=O)CN=C(c2ccccc2)c2cc(Cl)ccc21 | inactive |
| Nc1ccc(-c2ccc(N)c(Cl)c2)cc1Cl | inactive |
| CN(C)c1ccc(N=O)cc1 | 27.4 µM (active) and 54.5 µM (active) |
| O=[N+]([O-])/C=C/c1ccccc1 | 17.5 µM (active) and 27.3 µM (active) |
| CCCCCCCCCCCCOS(=O)(=O)O | inactive |
| O=S(=O)(O)O | inactive |
| CCC1(c2ccc(N)cc2)CCC(=O)NC1=O (stereo not given) | inactive |
| C=CC#N | inactive |
| CC(=O)O | inactive |
| COC(=O)NC(=S)Nc1ccccc1NC(=S)NC(=O)OC | inactive |

— PubChem BioAssay (Tox21)
